Rev-erbA mod: modulators of Rev-erb alpha DNA binding, primary screen, biochemical, FITC-DNA, fluorescence polarization, uHTS; 370,000 tested, 0.79% active; AID 1259318, 2017; Rev-erbα–FITC-DNA binding, 90 min; activity, % at 10 µM;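 active = activity above about 14%, limit read from the data; passing the limit was not always enough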;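 note: 0% = DMSO wells with 35 nM protein and 100% = DMSO wells with 750 nM protein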
hgDAF-12 ag: H. glycines DAF-12 receptor agonists, primary screen, cell-based, luminescence, HEK293, GAL4 fusion, UAS-luciferase; Nuclear hormone receptor DAF-12 (Heterodera glycines), GAL4 fusion; 370,000 tested, 1.8% active; activation, % at 6.8 µM; HEK293 GAL4-hgDAF12 UAS-luciferase reporter, agonist luminescence; normalized to butyrate control;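 active = activation above a cutoff set at the mean of all screened compounds plus 3 SD, cut at about 10% in these data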;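 note: 0% = DMSO wells and 100% = sodium butyrate wells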
DAX1 inh-1: DAX1 (NR0B1) inhibitors, primary screen, cell-based, HEK293, Gal4-DAX1, luciferase luminescence; Nuclear receptor subfamily 0 group B member 1 (Homo sapiens), P51843; HEK293 Gal4-DAX1 luciferase reporter; inhibition, % at 6.75 µM; 340,000 tested, 0.99% active;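 active = inhibition above the mean over all tested compounds plus 3 SD, cut at about 4.2% in these data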;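 note: 0% = DAX1-transfected cells with DMSO and 100% = empty-vector control cells with DMSO; inhibition shows as a rise in luminescence from relieved DAX1 repression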
Target sequence (P51843 207-470 limits assumed): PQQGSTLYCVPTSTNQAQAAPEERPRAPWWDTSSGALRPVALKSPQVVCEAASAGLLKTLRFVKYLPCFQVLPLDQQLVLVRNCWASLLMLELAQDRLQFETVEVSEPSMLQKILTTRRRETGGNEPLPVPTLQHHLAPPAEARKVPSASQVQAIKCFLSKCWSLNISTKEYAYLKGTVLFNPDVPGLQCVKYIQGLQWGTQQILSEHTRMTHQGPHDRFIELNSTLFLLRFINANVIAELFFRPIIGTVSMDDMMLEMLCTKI
hcDAF-12 act: H. contortus DAF-12 nuclear receptor activators, primary screen, cell-based, luminescence, HEK293, lit1-tk-luc reporter; HEK293 hcDAF-12 lit1-tk-luc reporter; 0% DMSO, 100% Δ7-dafachronic acid; activation, % at 6.8 µM; 370,000 tested, 1.4% active; AID 652067, 2013;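 active = activation above the mean of all tested compounds plus 3 SD, cut at about 5.5% in these data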;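 note: 100% = response to 3 µM Δ7-dafachronic acid high control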
DAX1 inh-2: DAX1 (NR0B1) inhibitors on StAR promoter, primary screen, cell-based, luminescence, SF-1 (NR5A1), full-length DAX-1 | HEK293T StAR-luciferase reporter, SF-1/DAX-1 repression relief | inhibition, % at 6.8 µM | 370,000 tested, 1.1% active;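 active = inhibition above the mean over all tested compounds plus 3 SD, cut at about 3.6% in these data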;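 note: 0% = DAX-1 cells with DMSO and 100% = cells lacking DAX-1 with DMSO; higher inhibition means more luminescence from relief of DAX-1 repression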
ssDAF12 agonist: S. stercoralis DAF-12 nuclear receptor activators, primary screen, cell-based, luminescence, HEK293, GRIP1 co-expression, lit1-tk-luc; Nuclear hormone receptor DAF-12 (Strongyloides stercoralis); HEK293 ssDAF-12/GRIP1 lit1-tk-luc reporter; % of 3 µM dafachronic acid response; activation, % at 6.8 µM; 370,000 tested, 1% active;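 active = activation above the mean over all tested compounds plus 3 SD, cut at about 0.9% in these data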;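 note: 0% = DMSO-only wells and 100% = 3 µM delta7-dafachronic acid wells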
Starred values were filed as active, the others as inactive; nt = no result shown. Shown are actives, neighbours in structure and some others; about 4.8% of the full set was active somewhere.

SMILES	Rev-erbA mod	hgDAF-12 ag	DAX1 inh-1	hcDAF-12 act	DAX1 inh-2	ssDAF12 agonist
CCCCOc1ccc(C(=O)NC2CCCCN(C)C2=O)cc1 (stereo not given)	-9	6	nt	-1	-1	-1
COc1ccc(S(=O)(=O)NC(C)C(=O)NCc2ccncc2)cc1OC (stereo not given)	-3	1	5.8*	0	0	-1
CCOC(=O)CC1(C)Sc2ccccc2N1S(=O)(=O)c1ccc(C)cc1 (stereo not given)	-3	0	nt	-3	-1	-1
c1ccc2c(c1)Cn1c-2nc2ccccc21	-2	13*	1	6.0*	3	0
N/C(=N\N=C\c1ccc(Br)o1)c1nonc1N	0	13*	6.1*	3	1	0
O=C(NNc1ncnc2ccccc12)c1cccc(Cl)c1	-6	11*	5.8*	3	1	1
C[C@@H]1C[C@H](O)CCCCCC(=O)Cc2cc(O)cc(O)c2C(=O)O1	-9	1	nt	-3	0	-1
COC(=O)c1c(-c2ccccc2)oc2c1C(OCCO)CCC2 (stereo not given)	-7	-1	nt	0	-1	-1
O=C(Nc1ccccc1N1CCCC1)c1cc(S(=O)(=O)N2CCOCC2)ccc1Cl	2	-2	-1	0	-1	-1
CCn1c(=O)c(C(=O)Nc2ccccc2C)c(O)c2ccccc21	2	3	1	4	0	1.4*
CCOc1cc2c(cc1O)C(=NOC)CC1C2CCC2(C)C(O)CCC12 (stereo not given)	5	-6	1	1	4.3*	-1
CN(C(=O)CCc1cn(C)c2ccccc12)c1ccc(Oc2cccnc2)cc1	11	1	nt	-1	0	-1
C=CCCC1CN(Cc2ccc(OC)cc2)S(=O)(=O)c2c(cccc2N2CCCC2)O1 (stereo not given)	0	-3	nt	-1	-2	-1
Cc1cc(-c2nc3ccccc3o2)c2ccccc2n1	-4	1	1	2	-1	1.2*
CN(C(=O)[C@@H](C1CC1)[C@@H](O)c1ccc2ccccc2c1)c1ccccc1	4	2	nt	1	-2	0
CCC(=O)Nc1ccc(NC(=O)C23CC4CC(CC(C4)C2)C3)cn1	-3	6	3	2	0	-1
CC(=NNC(=O)CSc1nnc(-c2ccc(C(C)(C)C)cc2)n1-c1ccccc1)c1cccc2ccccc12	-1	2	nt	-1	-1	-2
O=C(N/N=C/c1ccc(O)cc1)c1cccc(N/N=C/c2ccc(O)cc2)c1	-7	7	0	1	1	-1
CC1CC(C(O)c2ccccn2)C(=O)C(C(O)c2ccccn2)C1 (stereo not given)	-6	0	-1	-2	0	2.0*
COC(=O)c1ccc(CN2CCCC(CO)(Cc3ccc(F)cc3F)C2)cc1 (stereo not given)	2	-1	-1	-2	0	1.0*
N#Cc1ccc(-c2nc3ccc(Br)cn3c2Cc2cccc(F)c2)cc1	2	5	nt	0	1	-1
Cc1ccn(CCC(=O)NC2CC(C)(C)Cc3c2cnn3-c2ccccc2C)n1 (stereo not given)	1	2	1	3	3.8*	-1
COc1cc(C2C3=C(COC3=O)Oc3cc4c(cc32)OCO4)ccc1O (stereo not given)	2	0	1	2	-2	-1
CCOc1ccc(CCNC(=O)c2ccc(Oc3ccccc3)cc2)cc1OCC	-4	-2	nt	-3	nt	-2
CC(=O)Nc1ccc(-c2ccc3nnc(C)n3n2)cc1	-1	-3	5.1*	1	0	-2
CCCC1CCC(=NNC(=O)OC(C)(C)C)CC1 (stereo not given)	-2	8	5.8*	0	1	-1
